Source: the supplement of paper PMC12636033
± gives the standard deviation of the averaged measurements. The full ranking holds about 33,000 sequences; the median of “E-score (rank enrichment, -0.5 to 0.5)” is about -0.0075, and the highest 2% start at about 0.23. The sample as a whole holds a higher share of the highest values than the screen did.

The sequences below were run on WT Max(13-93) synthetic (M65Nle) (assay: PBM 8-mer E-score (E-score (rank enrichment, -0.5 to 0.5)); higher = stronger preferential binding).
Description: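 Protein binding microarray (universal PBM chip covering all 10-mers in fixed probe flanks) with chemically synthesized human Max(13-93) bHLH-LZ analogs (not full-length Max) bearing noncanonical residues (hArg, Tha, Aib, Nle at 65) and aromatic Cys staples. Read-out per 8-mer (and its reverse complement): E-score (rank-based enrichment, -0.5 to 0.5) and Z-score of median probe intensity.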

Point of comparison: TCTTGGAA, “PBM 8-mer E-score” value -0.078 ± 0.026. Against it:
- ACCGCGTA — higher, 0.0537 ± 0.048
- ACCGCGTC — within error, -0.117 ± 0.08
- GAACCCCC — lower, -0.387 ± 0.031
- ATCTTCAG — within error, 0.0326 ± 0.1
- TAGTCAAA — higher, 0.14 ± 0.09
- TAGATTAA — higher, 0.154 ± 0.027
- CGATGCCC — lower, -0.19 ± 0.045
- AAAAACGA — higher, 0.25 ± 0.03
- GAAATCCA — within error, -0.0865 ± 0.057
- AAAACGGC — higher, 0.251 ± 0.16
- GAAACGGC — higher, 0.0668 ± 0.011
- GAAAACGA — higher, 0.0526 ± 0.057
- AAAAACCA — higher, 0.238 ± 0.057
- CAAAACGA — higher, 0.0654 ± 0.066
- CAAAACCA — higher, 0.0992 ± 0.086
- CAAATCCA — within error, 0.0485 ± 0.13
- TAAAACCA — higher, 0.148 ± 0.056
- AAAATCCA — higher, 0.26 ± 0.06
- CAAACGGC — lower, -0.279 ± 0.026
- AGTTGTGG — within error, 0.00744 ± 0.15
- CGACCGTA — within error, -0.107 ± 0.19
- CCATAGAA — higher, 0.0354 ± 0.028
- GAACCAGC — within error, -0.132 ± 0.07
- GGGCCATA — higher, 0.00373 ± 0.018
- CAGTTACG — within error, -0.0592 ± 0.044
- CATGTAAA — higher, 0.203 ± 0.052
- AATGTGTG — higher, 0.267 ± 0.05
- AATGTGTC — higher, 0.0393 ± 0.0075
- AATGTGTA — higher, 0.167 ± 0.021
- AATGTAAA — higher, 0.278 ± 0.0039
- AATGTATC — higher, 0.168 ± 0.036
- AATGTATA — higher, 0.211 ± 0.048
- AATGTATG — higher, 0.255 ± 0.086
- AATGTAAT — higher, 0.12 ± 0.11
- ATAGGCGG — within error, 0.057 ± 0.12
- AAAGGATC — within error, -0.108 ± 0.042
- AGCTTCAA — higher, 0.106 ± 0.021
- ATCACTGA — within error, -0.0485 ± 0.06
- ACGTGAAA — higher, 0.279 ± 0.041
- ACGTGAAG — higher, 0.0785 ± 0.02
- CTGTGAAA — within error, 0.00343 ± 0.13
- TCGTGAAA — within error, -0.119 ± 0.14
- ACGTGAAT — higher, 0.239 ± 0.066
- ACGTGAAC — higher, 0.0244 ± 0.025
- GTGTGAAA — higher, 0.1684 ± 0.00099
- CCGTGAAA — higher, -0.0191 ± 0.012
- ATGTGAAA — higher, 0.271 ± 0.12
- AACGGTAC — higher, 0.0818 ± 0.035
- TAGATTGA — within error, -0.00515 ± 0.13
- CCAGCAAC — lower, -0.121 ± 0.011
- CACATTCA — higher, 0.111 ± 0.11
- CGTGGCCA — higher, 0.131 ± 0.084
- TCTACAAA — within error, 0.0553 ± 0.18
- ACGTATTA — higher, 0.165 ± 0.11
- GAAGGTAC — within error, -0.096 ± 0.22
- ACCACTCC — higher, 0.0165 ± 0.045
- GAAAATGA — within error, 0.0385 ± 0.12
- AAAAATGA — higher, 0.2619 ± 0.0016
- CAAAATGG — higher, 0.116 ± 0.0099
- TAAAATGA — higher, 0.153 ± 0.019
- CAAAATGC — higher, 0.0988 ± 0.086
- CAAAATGA — higher, 0.287 ± 0.014
- GCTCACTA — higher, 0.105 ± 0.0026
- ACTCTTAC — higher, 0.0838 ± 0.051
- AGACTGGC — within error, -0.174 ± 0.07
- AGACATCT — higher, 0.0328 ± 0.02
- TGTAAAAA — higher, 0.248 ± 0.099
- CGTAGAAA — higher, 0.2 ± 0.024
- CGTAAAAA — higher, 0.107 ± 0.012
- GGTAAACA — higher, 0.0182 ± 0.025
- AGTAAACA — higher, 0.177 ± 0.012
- AGTAAAAA — higher, 0.207 ± 0.023
- AGTAGAAA — higher, 0.184 ± 0.098
- TGTAAACA — higher, 0.237 ± 0.079
- TGTAGAAA — higher, 0.284 ± 0.026
- CGCATCAG — within error, -0.138 ± 0.15
- AACCGTTC — within error, -0.064 ± 0.11
- CTCTAATC — within error, -0.0502 ± 0.086
- AAAGGTGT — higher, 0.103 ± 0.015
- ATATTCAT — higher, 0.218 ± 0.056
- ATGTGCGG — within error, 0.0139 ± 0.1
- ACGTGCGC — higher, 0.279 ± 0.03
- ACGTGCGG — higher, 0.254 ± 0.056
- CCGTGCGC — within error, 0.0359 ± 0.14
- ATGTGCGC — higher, 0.1696 ± 0.00066
- ACGTGCGA — higher, 0.229 ± 0.046
- GGGGGTCA — within error, -0.172 ± 0.1
- GTAGTGAC — within error, -0.0549 ± 0.095
- GATCCACC — lower, -0.171 ± 0.058
- CGAGCGAG — higher, 0.0998 ± 0.018
